This is an account of results in ChEMBL document CHEMBL3988442, “University of Dundee, Small-Polar-MMV Screening Library” (2021).

Hit rate of the full screen: of about 48,000 compounds, about 13,000 (27%) showed an effect of 50% or more. Some of the results follow.

The test system of the experiment is Wolbachia pipientis. Kind of experiment: Anti-Wolbachia Cell-Based Screen. Type of experiment: functional. Further details: scale not given: in the data most compounds retested in dose-response had high values. To be noted: 5 µM.
Take `Cc1cnc(C(=O)N2CCCC(Cn3cc(CC(C)C)nn3)C2)cn1` (configuration not stated): the “Percent Effect” value was -14.05%.
Consider `CN(CCC(O)c1ccccc1)Cc1nc(-c2ccccc2)no1` (configuration not stated), for which the “Percent Effect” value is reported as 118.9%.
As to `Cc1cccc(C(C(=O)NCC2(Cn3nc(C)cc3C)CC2)N(C)C)c1` (configuration not stated), the “Percent Effect” value is reported as -2.816%.
With `O=C(NCc1cc[nH]n1)NCC(c1ccco1)N1CCCC1` (configuration not stated) the figure was -4.044%.
Consider `O=S(=O)(NCCc1nnc2ccccn12)c1cccnc1`, for which the “Percent Effect” value is -2.198%.
On to `CN1Cc2cc(F)ccc2N(CC(C)(C)O)CCC1=O`, for which the “Percent Effect” value worked out at 116.8%.
Take `CCCn1nc(-c2nc(C3CC3)no2)ccc1=O`: the “Percent Effect” value is given as -1.199%.
On to `Cc1cc(=O)[nH]c(NCCNC(=O)C(c2ccc(F)cc2)N(C)C)n1` (configuration not stated), for which the “Percent Effect” value is on record as 1.725%.
For `O=C(O)C(F)(F)F.O=C(O)C(F)(F)F.O=S(=O)(NCC1OCCc2cn(Cc3ccccn3)nc21)C1CC1` (configuration not stated), the “Percent Effect” value came out at 3.652%.
Regarding `CCOC(C)C(=O)Nc1cc(S(=O)(=O)NC2CC2)ccc1F` (configuration not stated), the “Percent Effect” value is 0.6608%.
In the case of `CCOCCN1CCN(CC2(O)CCCCC2)CC1`, the “Percent Effect” value was -2.649%.
Consider `CNc1nc(C)cc(NCc2cc(C)cc3c(C)c(C)[nH]c23)n1`, for which the “Percent Effect” value worked out at -6.475%.
`NS(=O)(=O)c1ccc(CNC(=O)c2ccc(Cl)cc2F)cc1`: the “Percent Effect” value came to -5.173%.
For the compound `O=C(Cc1cccnc1)N1CCCC2(CCN(C3CCOCC3)C2)C1.O=C(O)C(F)(F)F.O=C(O)C(F)(F)F` (configuration not stated), the “Percent Effect” value was 3.784%.
As to `COC(=O)c1cccc(CNC(=O)NCCC(F)(F)F)c1`, the “Percent Effect” value is listed as -12.97%.
Consider `O=C(Cc1ccccc1C(F)(F)F)N1CCC2(CC1)[C@H](O)C[C@@H]2O`, for which the “Percent Effect” value came out at 113.5%.
Turning to `Cc1nc2c(cc1C(=O)O)CCN(Cc1ccsc1)CC2.O=C(O)C(F)(F)F.O=C(O)C(F)(F)F`, the “Percent Effect” value is 107%.
In the case of `CN(C)C(CNC(=O)NCc1ccco1)c1cccs1` (configuration not stated), the “Percent Effect” value was 6.587%.
Then `CC(C)NC(=O)c1cc2c([nH]c1=O)CC(c1cccs1)CC2=O` (configuration not stated), with -15.67%; and `CCc1c(C(=O)N2CCNC(=O)C2)cnn1C(C)(C)C`, with 104.8%.
Then `COc1ccc(S(=O)(=O)N2CCC(S(C)(=O)=O)CC2)cc1C`, with -19.61%; and `O=C(Cn1cc(Cl)cn1)NCCN1CCC(O)(c2ccc(F)cc2)CC1`, with 66.04%.
On to `CS(=O)(=O)N1CC2(CCCN(CC3CC3)C2)Cc2ccccc21` (configuration not stated), for which the “Percent Effect” value is 118.5%.
Then `c1ccc(-n2cc(CN3CCCC(Cn4cncn4)C3)nn2)cc1` (configuration not stated), with 6.927%; and `CN(C)CCOc1ccc(CNC(=O)c2cccc(Cl)c2Cl)cc1`, with 13.68%.
With `N#Cc1cccc(NC(=O)N2CCCC(N3CCCC3=O)C2)c1` (configuration not stated) the figure was -2.402%; with `O=C(Nc1cccn(Cc2ccccc2)c1=O)c1ccncc1F`, -8.682%.
Regarding `O=C(NCCCn1ccnc1)Nc1ccn(CCc2ccccn2)n1`, the “Percent Effect” value is -2.122%.
Turning to `c1cc(CN2CCCn3nnc(COCC4CC4)c3C2)ccn1`, the “Percent Effect” value is -2.908%.
With `CCSc1nc(N)c(NC(=O)c2ccc(C)cc2)c(=O)[nH]1`, the “Percent Effect” value is reported as -2.31%.
Then `CCN1CCCC1Cn1ccc2ccc(C(=O)OC)cc2c1=O` (configuration not stated), with -21.42%; and `CCc1ccsc1C(=O)N1CCN(C(=O)c2ccc(C)o2)CC1`, with -4.902%; and `Cn1cc(CN2CCc3c(c(COCC#N)nn3C)C2)cn1`, with -10.53%.
Turning to `O=C(NCc1ccccc1)[C@@H]1Cc2[nH]cnc2CN1CC1CC1`, the “Percent Effect” value turned out to be 2.59%.
For the compound `Cc1ccc(CNC(=O)NCCCn2nc3ccccn3c2=O)s1`, the “Percent Effect” value is 0.9307%.
Regarding `CCn1nc2c(cc1=O)CN(CCOc1ccc(C#N)cc1)CC2`, the “Percent Effect” value was 2.029%.
`CN1C[C@@H]2CN(C(=O)C3CCOC3)C[C@@H]2C1=O` (some centres not stated): the “Percent Effect” value is reported as 0.8988%.
Turning to `O=C(CNC1(CCO)CCOCC1)Nc1ccc(F)cc1F`, the “Percent Effect” value is given as 0.1585%.
With `CCn1ccnc1CNC1CC(=O)N(CCc2cccc(Cl)c2)C1` (configuration not stated) the figure was 120.9%.
Then `CC(NC(=O)N1CCN(c2ccccc2)CC1)c1nncn1C` (configuration not stated), with 1.482%; and `CCc1c(C)nc(N)nc1NCCSCc1[nH]cnc1C`, with -21.58%; and `CNc1cc2c(nn1)CCN(C(=O)c1cc(C)no1)C2`, with 125.3%.
As to `CN(Cc1ccccc1)CC(O)Cn1cnc2c(cnn2C)c1=O` (configuration not stated), the “Percent Effect” value is on record as -10.76%.
Then `Fc1cccc(C(NCc2ncc[nH]2)c2ccccc2)c1` (configuration not stated), with -7.792%; and `OCCN1CCN(Cc2coc(-c3cccc(F)c3)n2)CC1`, with 105.3%; and `Cc1cccc(CN2CC3(CCN(C(N)=O)CC3)OCC2=O)n1`, with 101.1%.
Consider `c1cnc(Nc2cncc(C3CCCN(c4ncccn4)C3)n2)nc1` (configuration not stated), for which the “Percent Effect” value came to 144.2%.
As to `O=C(c1cn(-c2cc(N3CCSCC3)ncn2)cn1)N1CCOCC1`, the “Percent Effect” value turned out to be 2.163%.
On to `CCS(=O)(=O)CCN(CC1CCCO1)C1CCCC1` (configuration not stated), for which the “Percent Effect” value is on record as -6.431%.
As to `Cn1ccc2c(C(=O)NCCCN3CCCC3)cccc21`, the “Percent Effect” value is reported as 7.133%.
For the compound `C[C@H]1C(=O)NC[C@H]2CN(CCc3ccccc3)C[C@H]21.O=C(O)C(F)(F)F`, the “Percent Effect” value is 113.2%.
With `CC1CN(c2ncnc3sccc23)CCN1c1nccs1` (configuration not stated) the figure was 102.8%.
Regarding `CN1CC(=O)N(c2cccc(F)c2)CC12CCN(S(=O)(=O)C1CC1)C2.O=C(O)C(F)(F)F` (configuration not stated), the “Percent Effect” value is on record as -1.497%.
As for `Cc1csc(NC(=O)[C@@H]2C[C@H]3[C@H](CCN3S(C)(=O)=O)O2)n1`, the “Percent Effect” value is 118.9%.
`CCN(CC)CC(=O)NCCc1csc(N2CCCC2)n1`: the “Percent Effect” value is 7.841%.
With `Nc1nccnc1C(=O)N1CC(OCc2cccc3ccccc23)C1` the figure was -5.576%.
With `CS(=O)(=O)N1C[C@H]2CNC[C@@]2(C(=O)NCCCc2ccccc2)C1` the figure was 15.21%.
